Source: PubChem BioAssay
Many of the other results were omitted from the sample, so hits are more common in it than they were.
BLM helicase inh: blocks DNA unwinding by human BLM helicase. hit rate 0.2% among 350,000. Potency, µM (top dose mostly 56.1 µM), for inactives: at the top dose activity change, negative = inhibition, usual class: inhibitors. recombinant BLM DNA unwinding, fluorescence dequenching. P54132;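 note: plate controls were vehicle for no effect and no enzyme for full effect; nearly all actives have a fitted effect of over 35% in size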
APE1 inh: inhibitors of human APE1 endonuclease | P27695 | recombinant APE1, TAMRA/BHQ-2 abasic DNA cleavage fluorescence | Potency, µM (doses to about 65.8 µM), without a hit: top-dose activity change, negative = inhibition, actives largely listed as inhibitors | hit rate 0.35% among 350,000;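 note: plate controls were vehicle for no effect and reference inhibitor for full effect; nearly all actives have a fitted effect of over 55% in size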
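APE1 at 0.75 nM preincubated 15 min at room temperature with compound. Reaction then started with 50 nM double-stranded THF-abasic substrate labelled with TAMRA/BHQ-2, and 525/598 nm fluorescence read kinetically. Activity taken as third-minus-first read difference, normalized to DMSO and NSC13755 controls.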
RECQ1 inh-1: inhibitors of human RECQ1 DNA helicase | hit rate 0.54% among 240,000 | Potency, µM (titrated, usually from 57.3 µM), without a hit: top-dose activity, negative = inhibition, hits mostly inhibitors | RECQ1 DNA unwinding, red fluorescence kinetic read | P46063;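 note: plate controls were vehicle for no effect and no enzyme for full effect; nearly all actives have a fitted effect of over 30% in size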
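RECQ1T1 50 nM; forked duplex (20 bp + 30-nt ss tails) 200 nM, ATP 2 mM final; pH 8.0, 2 mM MgCl2, 2.5 ug/ml poly(dI-dC); 15 min compound preincubation; discontinuous kinetic read over 2 h at RT.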
RGS12 GoLoco inh: RGS12 GoLoco-Gai1 interaction inhibition. Gai1:RGS12 GoLoco peptide FP, rhodamine, 10 min. Potency, µM (titrated, usually from 61.6 µM), for the others: at the top dose activity, negative = inhibition, hits mostly inhibitors. hit rate 0.44% among 230,000; active = well fitted inhibition curve with a large enough effect, not every such curve was filed as active; inactive = no such curve, though single readings can be large or run the other way; note: nearly all actives have a fitted effect of over 30% in size
Target sequence (P63096 whole entry, looked up): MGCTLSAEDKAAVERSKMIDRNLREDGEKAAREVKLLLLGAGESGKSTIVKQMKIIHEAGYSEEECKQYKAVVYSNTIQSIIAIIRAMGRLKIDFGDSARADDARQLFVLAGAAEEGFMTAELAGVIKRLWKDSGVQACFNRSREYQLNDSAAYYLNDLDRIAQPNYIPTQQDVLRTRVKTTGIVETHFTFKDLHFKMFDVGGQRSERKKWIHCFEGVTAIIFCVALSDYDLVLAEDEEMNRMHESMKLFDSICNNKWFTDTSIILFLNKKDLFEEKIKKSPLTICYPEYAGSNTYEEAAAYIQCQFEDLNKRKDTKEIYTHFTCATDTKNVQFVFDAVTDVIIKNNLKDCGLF
KDM4E inh: blocks human JMJD2E demethylase activity. B2RXH2. JMJD2E catalytic domain, FDH-coupled NADH fluorescence (FDH is formaldehyde dehydrogenase). Potency, µM (series often up to 57.1 µM), for the others: at the highest dose activity change, negative = inhibition, usual class: inhibitors. hit rate 1.6% among 230,000. AID 2147; active = well fitted inhibition curve with a large enough effect, not every such curve was filed as active; inconclusive = small, poorly fitted or top-dose-only effect, or another doubt; inactive = no such curve, though single readings can be large or run the other way;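 note: 0% = wells with enzyme and -100% = buffer wells without enzyme; nearly all actives have a fitted effect of over 50% in size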
Target sequence (B2RXH2 1-337 limits assumed): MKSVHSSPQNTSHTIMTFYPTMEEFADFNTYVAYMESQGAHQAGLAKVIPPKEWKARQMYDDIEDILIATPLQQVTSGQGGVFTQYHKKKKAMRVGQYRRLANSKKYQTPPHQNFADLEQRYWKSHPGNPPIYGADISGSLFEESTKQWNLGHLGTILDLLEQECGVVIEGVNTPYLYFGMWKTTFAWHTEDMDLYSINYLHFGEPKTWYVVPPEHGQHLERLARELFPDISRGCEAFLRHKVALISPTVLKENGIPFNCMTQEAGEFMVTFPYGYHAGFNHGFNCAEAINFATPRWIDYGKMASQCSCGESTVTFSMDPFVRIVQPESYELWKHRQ
L3MBTL1 inh: L3MBTL1 (human) inhibition; hit rate 0.66% among 230,000; Q9Y468; AID 485360; Potency, µM (top dose mostly 57.1 µM), without a hit: at the highest dose activity, negative = inhibition, most hits filed as inhibitors; AlphaScreen L3MBTL1–H3K9me1 peptide binding; note: nearly all actives have a fitted effect of over 60% in size
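Read-out is AlphaScreen signal from streptavidin donor and nickel chelate acceptor beads (10 ug/mL final each) bridging L3MBTL1 (50 nM) and biotinylated K9-monomethylated H3(1-15) peptide (75 nM), after 30 min compound exposure at room temperature.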
RECQ1 conf: confirmation of human RECQ1 helicase inhibitors; shares compounds with RECQ1 inh-1; RECQ1 helicase DNA unwinding, fluorescence; Potency, µM (titrated, usually from 229 µM), for the others: top-dose activity change, negative = inhibition, hits mostly inhibitors; hit rate 28% among 610; note: nearly all actives have a fitted effect of over 45% in size
ADP FP counter: counter-screen for RECQ1 inhibitors: ADP displacement; shares compounds with RECQ1 inh-1; ADP fluorescence polarization displacement counterscreen; Potency, µM (top dose mostly 228 µM), for the others: at the highest dose activity change, negative = inhibition, most hits filed as inhibitors; hit rate 27% among 530; note: nearly all actives have a fitted effect of over 45% in size
RECQ1 inh-2: confirmation of human RECQ1 helicase inhibitors; shares compounds with RECQ1 inh-1; recombinant RECQ1 DNA unwinding, red fluorescence; Potency, µM (titrated, usually from 119 µM), without a hit: at the top dose activity, negative = inhibition, hits mostly inhibitors; hit rate 15% among 1,100; AID 504841; note: nearly all actives have a fitted effect of over 50% in size
* = called active by the depositor; i = inactive; ? = inconclusive; / = no result shown; [ ] = dose if it differs, or a comment. Unless noted, calls come from the whole dose curve; as a rule, active = well fitted curve in the direction sought with a large enough effect; inconclusive = small, poorly fitted or top-dose-only effect, or another doubt; inactive = no such curve, though single readings can be large; an effect the other way counts as inactive or inconclusive. Unless noted, % is set by controls: 0 for no effect and ±100 for the full control effect; potency is the fitted concentration of half-maximal effect.

SMILES | BLM helicase inh | APE1 inh | RECQ1 inh-1 | RGS12 GoLoco inh | KDM4E inh | L3MBTL1 inh | RECQ1 inh-2 | others
CCOc1ccc(CNC(=O)C2CCN(C(=O)N3CC(CC)Oc4ccc(C)cc43)CC2)cc1OC (stereo not drawn) | -7% | / | / | / | / | / | /
Cc1ccc(-n2c(Cc3cccn3C)nnc2SCC(=O)N2CCc3ccccc32)cc1 | -17% | 9% | 0.22µM* | 10% | -4% | 0% | -9% | RECQ1 conf=17%[114 µM];ADP FP counter=14%[91.9 µM]
O=C(O)CC(CC(=O)Nc1ccccc1C(=O)O)c1ccccc1 (stereo not drawn) | -2% | -2% | -3% | -4% | ? | / | / | RECQ1 conf=25%;ADP FP counter=0%
CC(=O)Nc1cc(-c2nn3c(C)nnc3s2)ccc1C | 3% | 3% | 5% | 1% | -26% | -2% | /
COc1ccc(CNCCc2ccc([N+](=O)[O-])cc2)c(OC)c1OC | 6% | -4% | / | / | / | -4%[2.29 µM] | /
Nc1c(C(=O)Nc2ccccc2F)sc2nc(-c3ccco3)ccc12 | -10% | -6% | 5% | 24% | ? | 8% | /
CCOC(=O)c1ccc(NC(=O)N2CC3CCCN3c3ccccc32)cc1 (stereo not drawn) | -6% | / | / | / | / | / | /
Cc1ccc(C(O)C2=CCCC2=O)cc1 (stereo not drawn) | 4% | 20% | -6% | 3% | -7% | / | /
COc1cc(/C=C(\C#N)c2nc3ccccc3s2)cc([N+](=O)[O-])c1O | ? | ? | ? | 65% | -27% | -18% | 35µM*
Cc1cc(C)n(CCc2nc(-c3ccco3)cs2)n1 | ? | ? | 35µM* | 6% | -18% | / | ?
Cc1ccc(S(=O)(=O)/N=C2/NC(=O)/C(=C\c3ccccc3)S2)cc1 | / | 46% | / | / | / | -7% | /
O=C(c1ccccc1Br)N1CCC(c2nc3ccccc3o2)CC1 | -1% | / | / | / | / | / | /
c1ccc(C(O[C@H]2CCCN(CCc3ccc4c(c3)OCO4)C2)c2ccccc2)cc1 | / | -4% | / | / | / | / | /
Cc1sc(-n2cccc2)c(C(=O)O)c1C | -11% | -4% | ? | 17% | -1% | -14% | ?
O=C(NC(Cc1c[nH]c2ccccc12)C(=O)O)/C(=C/c1ccc2c(c1)OCO2)NC(=O)c1ccccc1 (stereo not drawn) | -1% | -5% | -5% | 1% | -12% | / | / | RECQ1 conf=4%;ADP FP counter=?
CCOC(=O)C1CN(S(=O)(=O)c2cccc(C(F)(F)F)c2)c2cc(CC(=O)OC)ccc2O1 (stereo not drawn) | -11% | 5% | 40µM* | -9% | -4% | 4% | -10%
Cc1noc(C)c1COc1ccc(C(=O)NCc2ccccn2)cc1 | -1% | -1% | 0% | -4% | 4% | / | / | RECQ1 conf=4%;ADP FP counter=?
CNc1ccc(Br)cc(C(=O)/C=C/c2ccc3c(c2)OCO3)c1=O | -23% | ? | ? | 69% | ? | 28µM* | ?
C=CCSC1=N/C(=C\C=C\c2ccco2)C(=O)S1 | ? | 10µM* | 13µM* | 23% | ? | 2.8µM* | ? | RECQ1 conf=45µM*;ADP FP counter=14µM*
COCCN1C(=O)C(=O)/C(=C(/O)c2ccc(S(=O)(=O)N3CCOCC3)cc2)C1c1cccc(O)c1 (stereo not drawn) | 8% | -8% | -3% | -6% | -26% | 1% | / | RECQ1 conf=0%;ADP FP counter=4%
Cc1ccc(S(=O)(=O)NCC(=O)N(CC(=O)NCC2CCCO2)Cc2ccccc2)cc1 (stereo not drawn) | -1% | -2% | i | 9% | -2% | / | /
CCOC(=O)C1=C(c2ccccc2)N=c2s/c(=C\c3ccc(O)cc3)c(=O)n2C1c1cccs1 (stereo not drawn) | -12% | 0% | ? | 215% | -5% | -2% | 16µM*
C/C=C/C1=CC2=CC(=O)C(C)(OC(=O)c3c(C)cc(O)cc3O)C(=O)C2=CO1 (stereo not drawn) | -6% | -6% | -5% | 6% | 4% | / | /
O=C(Nc1nc2ccc(SC(F)F)cc2s1)c1ccc(NS(=O)(=O)c2ccc(F)c(F)c2)cc1 | -19% | -9% | ? | 6% | ? | -12% | ?
CCOC(=O)c1c(C)[nH]c(C)c1S(=O)(=O)NCC(=O)Nc1cccc(SC)c1 | -3% | / | / | / | / | / | /
SMILES | BLM helicase inh | APE1 inh | RECQ1 inh-1 | RGS12 GoLoco inh | KDM4E inh | L3MBTL1 inh | RECQ1 inh-2 | others
Cc1ccc(CCNC(=O)c2ccc3c(Cl)c4c(nc3c2)CCCC4)cc1 | -6% | / | / | / | / | / | /
CNC(=O)C1CCN(C(=O)N2CC(C)Oc3ccc(Cl)cc32)CC1 (stereo not drawn) | -4% | / | / | / | / | / | /
O=C(CC1C(=O)NCCN1Cc1ccc(-c2ccccc2)cc1)NCCOc1cccnc1 (stereo not drawn) | 1% | -7% | ? | -10% | ? | -4% | -14%
COc1ccc2cc(-c3[nH]ncc3CN3CCCN(c4ccccc4)CC3)ccc2c1 | -6% | -7% | ? | 1% | -24% | -15% | -23%
CC(=O)c1ccc(N2CCN(S(=O)(=O)c3cc(-c4onc(C)c4C)ccc3C)CC2)cc1 | -4% | / | / | / | / | / | /
Cc1cccc(-n2c(O)c(C=Nc3cccc(O)c3)c3ccccc3c2=O)n1 | -5% | -2% | -12% | 5% | -6% | -10% | /
Cc1ccc(NC(=S)NC(=O)/C=C/c2ccco2)c(O)c1 | -14% | ? | ? | 21% | 16% | -10% | -23%
C=C1c2cccc(O)c2C(O)=C2C(=O)[C@]3(O)C(O)=C(C(N)=O)C(=O)C(N(C)C)C3C(O)C12 (stereo partly drawn) | -4% | 4µM* | 8.9µM* | -15% | 8.9µM* | / | -13% | RECQ1 conf=?;ADP FP counter=7.9µM*
O=C(N/N=C/C=C/c1ccccc1)c1ccccn1 | -7% | -6% | 5% | 4% | -12% | ? | /
Cc1ccn2cc(-c3ccc(C)c(NS(=O)(=O)c4ccc(Cl)cc4)c3)nc2c1 | -6% | / | / | / | / | / | /
CCOC(=O)c1ccc(NC(=O)C(C)N(c2ccc(OCC)cc2)S(C)(=O)=O)cc1 (stereo not drawn) | -12% | / | / | / | / | / | /
Nc1cc2nc3ccccc3oc-2cc1=O | -14% | 1% | ? | 23% | 13µM* | ? | ?
CC(C)CCNC(=O)c1cc(-c2ccc(Br)s2)nc2ccccc12 | -13% | / | / | / | / | / | /
COc1cccc(C2c3c(C)nn(-c4ccc([N+](=O)[O-])cc4)c3N=C3C(=O)Nc4ccccc4N32)c1 (stereo not drawn) | -1% | 3% | ? | 35% | 10% | -19% | -12%
